Screens: PubChem, University of Kansas High Throughput Screening Laboratory
In the library only some 3.5% were active in any assay of this set; here they are far more common.
mHTT-CaM PPI inh = inhibitors of human mutant huntingtin-calmodulin interaction. P42858. AlphaScreen His-mHTT/GST-CaM binding, luminescence. inhibition, % at 15 µM. hit rate 3.6% among 190,000. AID 1671202;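 further: 0% = both proteins with DMSO and 100% = one protein alone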
Pf apPOL block = Pf-apPOL DNA polymerase inhibition; Recombinant Pf-apPOL, molecular beacon fluorescence, 1.5 h; inhibition, % at 10 µM; hit rate 0.25% among 210,000; AID 1794808
* hit, by the source's call; x = no result given. No stated cut-off is given here; in the data, active means inhibition above about 50%; inactive means the rest.

SMILES | mHTT-CaM PPI inh | Pf apPOL block
CCCCC[C@H](C)N1C[C@H](COCc2ccccc2)Oc2cc(N3CCC[C@H]3C(N)=O)ccc2S1(=O)=O | 41.7 | -17.8
CCc1nnc(NC(=O)CSc2nnc(-c3ccco3)c(-c3ccco3)n2)s1 | 65.0* | 4.6
O=C(c1ccncc1)N(c1ccc2oc3c(c2c1)CCCC3)S(=O)(=O)c1ccc(F)cc1 | 58.0* | 3.4
COc1ccc(-c2csc(NCc3ccccc3)n2)cc1 | 23.0 | x
COc1ccc(CN2CCC(=O)N(CCO)CC2)cc1 | 7.4 | -1.4
CN1CCN(CCCNC(=O)CN2N=C(c3ccc(Cl)cc3)CCC2=O)CC1 | 2.0 | -15.8
CC(Oc1ccccc1)C(=O)NC12CC3CC(CC(C3)C1)C2 (stereo not given) | -5.4 | -6.7
CN(C)C(=O)Cc1ccc(NC(=O)Cc2cccs2)cc1 | -4.4 | -0.8
O=C1N=c2ccccc2=C1c1sc(Nc2cccc(O)c2)nc1O | 60.6* | -1.0
COc1ccc(NC2=C(C)C(=O)CC2)cc1 | -3.2 | -2.0
Cc1ccc2nc(-c3ccc(NC(=O)C(=O)c4c(O)[nH]c5ccccc45)cc3)sc2c1 | -1.0 | -6.7
CCOc1cc(/C=C2\SC(=N)NC2=O)ccc1OC | 11.0 | -1.1
Cc1nc(-c2ccncc2)nc2c1CCC(=O)N2Cc1cccs1 | 6.0 | -3.3
CCN1CCN(C/C=C/c2ccccc2)CC1 | -5.5 | -1.8
O=[N+]([O-])c1ccc(N2CCN(c3cccc(C(F)(F)F)c3)CC2)s1 | 38.0 | -1.1
CCCC(=O)NC(c1ccccc1OC)c1cc(Cl)c2cccnc2c1O (stereo not given) | 51.0* | -11.5
Oc1ccc2ccccc2c1C(c1cccs1)N1CCCCC1 (stereo not given) | x | 6.3
O=c1oc2c(-c3ccc(Br)cc3)cc(O)cc2s1 | 34.0 | 5.3
CC(C)(C)c1cc(CCC(=O)NNC(=S)NC(=O)c2ccccc2)cc(C(C)(C)C)c1O | 58.1* | -271.0
COC(=O)c1ccccc1NC(=O)C=NO | x | -4.8
N#CCSc1sc2c(O)cc(=O)[nH]c2c1C#N | -1.2 | x
O=[N+]([O-])c1ccc2nc(SCc3c[nH]c4ccccc34)sc2c1 | 58.5* | -8.9
CCOc1ccc2cc(C3=NN(C(=O)CCC(=O)O)C(c4ccc(C)cc4)C3)c(=O)[nH]c2c1 (stereo not given) | 7.0 | -2.2
COc1ccc(CCNC(=O)CC2CCN(C(=O)C3CCCCC3)CC2)c(OC)c1 | 30.1 | -9.2
CC12CC(NC(=O)N1c1cc(F)ccc1F)c1cc(Cl)ccc1O2 (stereo not given) | 8.0 | 1.0
SMILES | mHTT-CaM PPI inh | Pf apPOL block
O=C1/C(=C/c2cc([N+](=O)[O-])c(Cl)cc2Cl)Sc2ccccc21 | 19.0 | 4.5
N#Cc1c(SCC(=O)C23CC4CC(CC(C4)C2)C3)sc2c(O)cc(=O)[nH]c12 | 0.6 | x
CCSc1ccc(Cc2nnc(NC(=O)c3cccs3)o2)cc1 | 56.6* | -221.3
O=C1CC(c2cccs2)CC2=C1C(c1coc3ccccc3c1=O)Nc1ccccc1N2 (stereo not given) | 54.0* | -3.8
CN(C)c1ccc(CNc2ccc3c(c2)ncn3C)cc1 | 20.0 | -4.0
Nc1ccc2nc(-c3ccccc3Br)[nH]c2c1 | 57.0* | 8.5
CN(C)c1ccc(NC(=O)c2ccc(Cn3cc([N+](=O)[O-])cn3)cc2)cc1 | 75.0* | -3.5
COc1ccc(N2C(=O)CCC(C(=O)NC3CCCC(C)C3C)C2c2ccc(F)cc2)cc1 (stereo not given) | 32.0 | 6.1
O=C1N=c2ccccc2=C1c1sc(Nc2ccc(Br)cc2)nc1O | 28.0 | 6.4
CCc1ccc(-n2c(SCC(=O)NC(C)CC)nc3n[nH]c(C)c3c2=N)cc1 (stereo not given) | 91.0* | -3.1
CC(C)(C)n1nc2c(c1NC(=O)CCc1ccccc1)CSC2 | 3.0 | 0.5
CCC(=O)N1CCN(c2ccc(C)c(F)c2)C(=O)C1C (stereo not given) | -1.3 | -3.7
CCc1ccc(-c2ccc(SCC(=O)Nc3cc(Cl)ccc3OC)nn2)cc1 | -17.3 | -2.9
Nc1ccc2nc(C(F)(F)F)[nH]c2c1 | -0.9 | x
O=C(Cn1nc2c(c1NC(=O)c1c[nH]c3ccccc13)CSC2)NCCc1ccccc1 | 92.9* | 0.4
O=c1oc2cc(Br)c(O)c(Br)c2s1 | 100.0* | 0.6
O=C(NCc1cc(-c2ccco2)on1)c1ccc2nsnc2c1 | -7.5 | 1.0
CCc1c(C)c(C#N)c2nc3ccccc3n2c1NCCCN1CCOCC1 | -2.0 | 83.3*
COc1ccc(S(=O)(=O)NCCC2CCN(C(=O)c3ccccc3)CC2)cc1Cl | 22.6 | 0.4
Cc1ccccc1-c1nc(C2CCN(C(=O)c3ccc(F)c(Cl)c3)CC2)no1 | 93.6* | 2.5
O=C(c1cc2ccccc2nc1-c1ccco1)C(F)(F)F | 11.0 | -2.8
CCc1ccc(-c2cc(O)cc3sc(=O)oc23)cc1 | 73.0* | 6.4
COc1ccc(-n2nc3c(c2NC(=O)c2ccc(Br)cc2)CSC3)cc1 | 30.0 | 5.0
Cc1cccc2[nH]c(-c3ccc(NC(=O)c4ccc(N)cc4)cc3)nc12 | 21.0 | -2.4
CCNC(=O)C1CC(=O)N(C2CCCCC2)C1 (stereo not given) | 0.2 | 1.3
SMILES | mHTT-CaM PPI inh | Pf apPOL block
CC(C)c1ccc(C(=O)Nc2nnc3ccccn23)cc1 | 64.8* | -3.2
O=C(O)C1C2C=CC(C2)C1C(=O)Nc1cccnc1 (stereo not given) | -5.0 | -12.2
O=C(Nc1ccc(Nc2ccccc2)cc1)C1CC1c1ccccc1 (stereo not given) | 88.5* | -11.0
O=S(=O)(Nc1nccs1)c1ccc(N=Cc2ccccc2O)cc1 | 10.0 | 6.3
CCOc1ccccc1NC(=O)CSc1nc(C)c(CC)c(=O)[nH]1 | -8.2 | 1.6
O=C(NCc1cccc(F)c1)C1CCN(c2cnc3nccnc3c2)CC1 | -6.8 | -3.2
Cn1cc(C(=O)N2CCN(Cc3ccc4c(c3)OCO4)CC2)c2c3ccccc3n(C)c2c1=O | 42.0 | 1.8
CC(C)C1C(=O)N(Cc2cn(CCC3OCCCO3)nn2)CCS(=O)(=O)N1Cc1ccc(-c2ccc(F)cc2)cc1 (stereo not given) | 69.7* | -0.8
CC(C)NC(=O)c1ccc(OCC2CCN(C(=O)c3c(F)cccc3F)CC2)cc1 | 1.1 | -10.5
COC(=O)C(C)Oc1ccc2c(c1)OC(=Cc1cccc(OC)c1OC)C2=O (stereo not given) | -4.3 | -3.1
CC(=O)Nc1ccc(C(=O)NCc2ccc(F)c(Cl)c2)c(N2CCCCC2)c1 | 98.7* | 1.2
Cc1cc(N2C(=O)CC3(CCCC3)CC2=O)ccc1Br | x | -1.8
O=C1C[C@H]2C=CCc3cccc(c32)CN1Cc1ccc(Cl)cc1 | 29.6 | -1.9
Cn1c2ccc(Br)cc2c2nnc(SCCN3CCOCC3)nc21 | 80.0* | -2.0
CCc1ccccc1NC(=O)C1CC(=O)N(CCc2c[nH]c3ccc(Cl)cc23)C1 (stereo not given) | 87.7* | -2.9
O=[N+]([O-])c1cc2c(cc1CN1CCN(c3cccc(Cl)c3)CC1)OCO2 | 77.0* | -2.2
O=C(NCc1cccnc1)c1cccc(CN2C(=O)C3CCCN3C(=O)c3ccccc32)c1 (stereo not given) | -5.6 | -4.6
Cn1cnc2ccc(-c3noc(CCc4c[nH]c5ccccc45)n3)cc21 | 76.2* | -3.2
